# Laboratory results reported in PMC4336329 (PLoS ONE, 2015).
# Screen size: about 310,000 compounds; about 14,000 (4.5%) showed an effect of 50% or more. The effect is printed as a negative number. Shown is part of a subset that was picked to be rich in strong results.
# Target: human ether-à-go-go-related gene (hERG) potassium channel (human, UniProt Q12809)
# Test: primary screen, population patch clamp on CHO cells stably expressing hERG; higher = less effect of the substance
# 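Note: peak tail current of the secondary pulse compared with the same well before compound.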
# Chain of human ether-à-go-go-related gene (hERG) potassium channel (Q12809 whole entry, looked up): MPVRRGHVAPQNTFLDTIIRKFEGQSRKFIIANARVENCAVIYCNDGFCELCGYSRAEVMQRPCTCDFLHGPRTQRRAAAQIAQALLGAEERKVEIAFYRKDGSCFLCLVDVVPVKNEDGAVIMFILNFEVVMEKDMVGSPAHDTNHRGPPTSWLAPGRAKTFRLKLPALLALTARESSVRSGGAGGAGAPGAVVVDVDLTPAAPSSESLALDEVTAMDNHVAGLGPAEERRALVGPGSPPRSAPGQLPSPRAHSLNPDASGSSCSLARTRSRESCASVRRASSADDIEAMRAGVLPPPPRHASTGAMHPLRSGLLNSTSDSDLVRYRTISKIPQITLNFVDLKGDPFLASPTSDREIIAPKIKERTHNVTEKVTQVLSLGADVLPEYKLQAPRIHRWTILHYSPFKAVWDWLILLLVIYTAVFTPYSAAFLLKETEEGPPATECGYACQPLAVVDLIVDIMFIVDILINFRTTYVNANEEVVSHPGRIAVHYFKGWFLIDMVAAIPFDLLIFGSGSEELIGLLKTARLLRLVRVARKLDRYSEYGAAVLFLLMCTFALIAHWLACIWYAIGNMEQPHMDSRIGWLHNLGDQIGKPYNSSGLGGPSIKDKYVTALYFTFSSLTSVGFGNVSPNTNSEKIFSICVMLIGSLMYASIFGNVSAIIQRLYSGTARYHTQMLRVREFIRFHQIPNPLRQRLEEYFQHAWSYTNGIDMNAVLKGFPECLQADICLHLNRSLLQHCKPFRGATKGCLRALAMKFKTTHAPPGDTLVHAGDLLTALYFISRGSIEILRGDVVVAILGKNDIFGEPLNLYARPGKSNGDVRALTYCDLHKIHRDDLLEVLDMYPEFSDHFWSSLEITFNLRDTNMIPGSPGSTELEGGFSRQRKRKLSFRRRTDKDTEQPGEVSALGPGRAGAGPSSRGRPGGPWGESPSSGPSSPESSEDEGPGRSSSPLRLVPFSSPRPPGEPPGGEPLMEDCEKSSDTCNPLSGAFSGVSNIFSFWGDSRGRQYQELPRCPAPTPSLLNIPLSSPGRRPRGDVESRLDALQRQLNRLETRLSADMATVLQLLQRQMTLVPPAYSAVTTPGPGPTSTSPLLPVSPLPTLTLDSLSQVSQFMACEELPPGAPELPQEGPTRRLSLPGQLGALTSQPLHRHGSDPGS
row,SMILES,"hERG current change (%, negative = inhibition) at 10uM [%]"
1,Cc1nc2c(-c3ccccc3)c(C)nn2c(C)c1CCC(=O)NC(C)CCc1ccco1 (stereo not shown),-66.6
2,CCOc1ccc(S(=O)(=O)N2CCCCCC2)cc1,-8.37
3,CC[n+]1c(/C=C/C=C/N(C(C)=O)c2ccccc2)sc2cc(OC)ccc21.[I-],-32.8
4,CCN(CC)C(=O)C1CCCN(c2ccc([N+](=O)[O-])cc2)C1 (stereo not shown),-52.2
5,CC(=O)Oc1ccc(-c2cc3c(OC(C)=O)cc(OC(C)=O)cc3oc2=O)cc1,14.1
6,CC(C)(C)c1ccc(-n2nc(C(N)=O)c(O)cc2=O)cc1,12.9
7,CC(=O)NNC(=O)CSc1nnc(-c2ccccc2)c(-c2ccccc2)n1,19.4
8,Cc1cc(NC(=O)CSc2ccc3c(c2)OCCO3)no1,-8.22
9,COC(=O)c1ccc(CN2C(=O)NC3(CCCCC3)C2=O)cc1,11.2
10,Cc1ccc2[nH]c3c(c2c1)CN(C(=O)CN1CCN(C(=O)c2ccco2)CC1)CC3,-5.97
11,CCCc1nn2c(=O)cc(CSCC(=O)Nc3ccccc3OC)nc2s1,14.8
12,Cc1ccc(C2=NOC(=O)/C2=C\c2ccc(C)o2)cc1,6.75
13,CC(=O)C(C)Oc1ccc2c3c(c(=O)oc2c1)CCCC3 (stereo not shown),-12.8
14,O=C(Nc1cccc(C(F)(F)F)c1)c1cccnc1N1CCN(CCO)CC1,-63.8
15,COc1cccc(CNC(=O)CCCc2nnc3n(C)c(=O)c4sccc4n23)c1,-22.2
16,O=C(CCCCCBr)N1CCC(CC2CC(c3cccc(Br)c3)=NO2)(C(=O)NCC2CCCCC2)CC1 (stereo not shown),-69
17,Cc1ccc2c(CC(=O)OC(C)C(=O)Nc3ncc(Cl)cc3Cl)coc2c1 (stereo not shown),-28.2
18,Cc1cccc(C2=NOC(=O)/C2=C\c2ccccc2F)c1,9.48
19,CN(C)CCCN(C(=O)c1ccc(S(=O)(=O)N2CCc3ccccc32)cc1)c1nc2c(Cl)cccc2s1.Cl,-27.6
20,Cc1cccc(OCC(=O)Nc2cc(C)ccc2O)c1,12.4
21,O=C1NC(=O)C(=Cc2ccc(N3CCN(C(=O)c4ccccc4)CC3)c([N+](=O)[O-])c2)C(=O)N1,-67.1
22,Cc1c(CN(C)C(=O)/C=C/c2ccc([N+](=O)[O-])cc2)cnn1C,-69.6

row,SMILES,"hERG current change (%, negative = inhibition) at 10uM [%]"
1,Cc1cc(N2CCOCC2)nc2ccc(NC(=S)N3CCN(Cc4ccccc4)CC3)cc12,-33.6
2,COc1ccc(NC(=O)c2ccccc2C)cc1,14.9
3,COc1ccc(C(=O)N2CCN(CCc3ccccn3)CC2)cc1.Cl,-77.3
4,Brc1ccc2c(c1)C(C1=NCCN1)c1ccccc1CS2.O=C(O)/C=C\C(=O)O (stereo not shown),-20.3
5,C/C(CC(=O)NCc1ccco1)=N\NC(=O)c1ccc([N+](=O)[O-])cc1Cl,10.5
6,Cc1nnc(Nc2ccc3c(c2)ncn3C)c2ccccc12,0.0649
7,O=c1c2ccc([N+](=O)[O-])cc2ncn1CCOc1ccccc1,-8.16
8,O=c1ccc(-c2ccc(S(=O)(=O)NCC3CCN(Cc4cccc(F)c4)CC3)s2)n[nH]1,-8.55
9,COC(=O)c1ccccc1NC(=O)CN1CCC(n2nnc3cc(C(F)(F)F)ccc32)CC1,-6.14
10,O=C(Nc1ncc(Cc2cccc(Cl)c2)s1)c1ccc([N+](=O)[O-])cc1,10.6
11,CCN(CC)S(=O)(=O)c1ccc(Oc2cccc(C(C)=O)c2)nc1,-65.5
12,CN1CCN(C2=Cc3ccccc3Sc3cc(F)c(Cl)cc32)CC1.O=C(O)/C=C\C(=O)O,-12.4
13,COc1ccc(NC(=O)C2C(=O)N(C)C3(C)CC2c2ccccc2O3)cc1 (stereo not shown),-13.5
14,C=CCn1c(SCCN2CCCC2)nc2c([nH]c3ccccc32)c1=O,-71.7
15,COc1ccc(C(=O)N/N=C\c2ccoc2)cc1,20.8
16,CC(C)(C)NC(=O)Cn1c(=O)c(=O)n(Cc2ccccc2)c2ccc(Cl)cc21,-0.233
17,Nc1c(C(=O)Nc2ccc(Cl)c(C(=O)O)c2)sc2nc3c(cc12)CCCC3,-3.17
18,O=C(NCCN1CCN(c2ccc([N+](=O)[O-])cc2)CC1)NCc1ccccc1,-67.7
19,O=C(CN1C2CCC1CC(O)(c1cccnc1)C2)Nc1ccc2c(c1)OCO2 (stereo not shown),-53.1
20,CC(=O)Nc1cc(C(=O)N2CCN(C)CC2)ccc1Sc1ccc(C)cc1,-13.5
21,CCCCN(C)CCNC(=O)c1cc2c(-c3cccc(OC)c3)nn(C)c2s1,-49.5
22,CCOC(=O)Nc1ccc2c(c1)ncn2C1CCCCC1,-8.98

row,SMILES,"hERG current change (%, negative = inhibition) at 10uM [%]"
1,NNC(=O)Cn1c(COc2ccc(Cl)cc2)nc2ccccc21,-9.34
2,COc1ccc(OC)c(Nc2nc(-c3ccccc3O)nc3ccccc23)c1,18.7
3,O=C(Nc1ccc(Cl)cc1)c1cc2c(cc1O)[nH]c1ccccc12,21
4,Cc1cc(Oc2ccc(C#N)cc2)nc(NCc2ccccc2)n1,2.36
5,COc1ccc2nc(C)c3cc(C)oc3c2c1,-15.5
6,COc1ccc(-c2[nH]ncc2CN2CCN(c3ccc(F)cc3)CC2)cc1,-45.7
7,CC(C)C(=O)NC(=S)Nc1ccccc1C(F)(F)F,10.4
8,Cc1c(C(=O)Nc2nnc(C3CC3)s2)oc2c(Cl)cccc12,8.02
9,O=C(NCCNc1ccccc1[N+](=O)[O-])c1cc(F)c(F)cc1Cl,-52.1
10,CC(C)CCn1nnnc1C(c1ccc(F)cc1)N1CCC(C(N)=O)CC1 (stereo not shown),-21.4
11,COc1ccc(Cl)cc1NC(=O)COC(=O)C1CC1,-0.403
12,COCCCNC(=O)CCn1c(=O)c2ccccc2n(CC(=O)Nc2ccccc2C)c1=O,9.98
13,CC1=C(C(=O)OCCBr)C(c2cccc3ccccc23)NC(=O)N1 (stereo not shown),17.5
14,Cc1cc(NC(=O)CSc2nc3ccc(Cl)cc3[nH]2)no1,9.82
15,O=C(Cc1ccccc1[N+](=O)[O-])NC1CCN(Cc2ccccc2)CC1,-1.68
16,Cc1ccc(N2C(=O)C(Cl)=C(N3CCOCC3)C2=O)c(C)c1,14.6
17,O=C(COc1ccccc1-c1ccccc1)NN=C1CCCC1,-6.03
18,COc1ccc2c(c1)c(=O)c(C(=O)c1ccc(F)cc1)cn2CC(=O)Nc1ccc(F)cc1,-5.61
19,COc1ccc(CCC(=O)N2CCN(S(=O)(=O)c3cccc(Cl)c3)CC2)cc1,-34.8
20,Cc1ccc(Cn2c(C)cc3c(c2=O)C(c2cccs2)C(C#N)=C(N)O3)cc1 (stereo not shown),15.8
21,COc1ccc(C2C(C#N)=C(N)Oc3n[nH]c(C)c32)cc1Cn1cc([N+](=O)[O-])cn1 (stereo not shown),-14
22,Cn1c2c(c(=O)n(C)c1=O)C(c1cccc([N+](=O)[O-])c1)Nc1ccccc1O2 (stereo not shown),-12.3

row,SMILES,"hERG current change (%, negative = inhibition) at 10uM [%]"
1,COc1ccc(C2CC(c3ccccc3)Nc3nc(N)nn32)cc1 (stereo not shown),-25
2,Cn1nc(-c2ccccc2)c(C(=O)Nc2ccc(Cl)cc2)c1Cl,-12.7
3,Cc1cccn2c(=O)c3cc(C#N)c(=O)n(-c4c(C)n(C)n(-c5ccccc5)c4=O)c3nc12,-7.5
4,CCC1CCCN1Cn1cnc2c([nH]c3ccc(OC)cc32)c1=O (stereo not shown),-62.6
5,CCN(CC)S(=O)(=O)c1ccc(C(=O)OCC(=O)N2CCN(C(=O)c3ccco3)CC2)cc1,-37.2
6,CN(Cc1cnccn1)Cc1c(C(=O)N2CCc3ccccc3C2)nc2ccc(Cl)cn12,-23.4
7,Cc1ccccc1NS(=O)(=O)c1cc(OCC(N)=O)c(C)cc1Cl,5.68
8,Cc1csc(Sc2ccc([N+](=O)[O-])cc2C(=O)OCC(=O)NC2CCCC(C)C2C)n1 (stereo not shown),-26.2
9,CCC(=O)N1CCc2cc(S(=O)(=O)CCC(=O)NCc3cccc(OC)c3)ccc21,13.8
10,CCn1c(CCNC(=O)c2ccccc2Cl)n[nH]c1=S,12
11,CCN(CC)CCNCc1ccc(-c2ccc(Cl)cc2)o1.Cl,-72.8
12,COc1ccc2[nH]c(=O)c(CN(CCO)S(=O)(=O)c3ccc(C)cc3)cc2c1,-9.52
13,O=C(NCCO)c1ccc2[nH]c3ccccc3c2c1,9.18
14,O=S(=O)(NCC(c1cccnc1)N1CCOCC1)c1cccs1 (stereo not shown),-10.9
15,Cc1c(/C=N/NC(=O)CNc2ccccc2)c2ccccn2c1C(=O)c1ccncc1,0.0344
16,Fc1ccccc1N1CCN(Cc2c(F)cccc2F)CC1,7.89
17,O=C(CN1C(=O)c2ccccc2C1=O)Nc1ccccc1,-0.118
18,CCc1ccc(N2CC(C(=O)OCC(=O)Nc3ccc(C(C)=O)cc3)CC2=O)cc1 (stereo not shown),-19.1
19,NC(=O)CN1CCN(CCN2C(=O)c3cccc4cccc(c34)C2=O)CC1,-5.61
